# ± gives the standard deviation of the averaged measurements. Over roughly 2,900 compounds, “NF-kB SEAP reporter activity, fold change vs agonist alone” has its median near 0.99; the highest 2% begin near 2.6. The list comes from a sample in which the highest values are over-represented; it also holds similar structures and randomly drawn compounds.
# What was measured:
# RAW-Dual [1] = experiment: NF-kB SEAP reporter activity, fold change vs agonist alone; cytotoxicity flag (confluency mask): not cytotoxic; higher = enhanced NF-kB activity
# Outline: (§1)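 RAW-Dual macrophages were seeded in DMEM at 50,000 cells/well in 384-well plates, given 50 nL of library stock by pin tool, and given a PRR agonist 1 h later. Plates were held at 37 °C, 5% CO2 for 20 hours, after which supernatant was read for IRF by QuantiLuc luminescence and for NF-κB by QuantiBlue absorbance at 620 nm. Reporter activity is expressed as fold change over wells that received agonist alone. A well was called cytotoxic when IncuCyte confluency fell below 70% of agonist controls in both mask sets.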
# RAW-Dual [2] = experiment: NF-kB SEAP reporter activity, fold change vs agonist alone; higher = enhanced NF-kB activity
# Outline: as §1
# RAW-Dual [3] = experiment: NF-kB SEAP reporter activity, fold change vs agonist alone; cytotoxicity flag (confluency mask): cytotoxic (confluency <70% of control); higher = enhanced NF-kB activity
# Outline: as §1
# [4] = agonist: ODN 1826 (TLR9) 0.5 ug/mL
# [5] = agonist: Pam2CSK4 (TLR2/6) 0.1 ug/mL
# [6] = agonist: Pam3CSK4 (TLR2/1) 0.1 ug/mL
# [7] = library stock concentration (final ~1000-fold dilution): 10 mM, cytotoxicity flag (confluency mask): not cytotoxic, agonist: Imiquimod (TLR7) […]
# [8] = library stock concentration (final ~1000-fold dilution): 10 mM, cytotoxicity flag (confluency mask): not cytotoxic, agonist: MPLA (TLR4) […]
# [9] = library stock concentration (final ~1000-fold dilution): 10 mM, cytotoxicity flag (confluency mask): cytotoxic (confluency <70% of control), agonist: Imiquimod (TLR7) […]
# [10] = library stock concentration (final ~1000-fold dilution): 10 mM, cytotoxicity flag (confluency mask): cytotoxic (confluency <70% of control), agonist: MPLA (TLR4) […]
smiles,measurement,setting,value
CC1=CC2(O)OC3(CC2=C(C)C)C(C)CCC13 (centres undefined) (library stock concentration (final ~1000-fold dilution): 10 mM),NF-kB SEAP reporter activity,RAW-Dual [1]; agonist: LPS (TLR4) 0.1 ug/mL,1.04 ± 0.043
same,NF-kB SEAP reporter activity,RAW-Dual [1]; [4],0.938 ± 0.07
same,NF-kB SEAP reporter activity,RAW-Dual [1]; [5],0.963 ± 0.062
same,NF-kB SEAP reporter activity,RAW-Dual [1]; [6],1.06 ± 0.049
CC1=CC2(O)OC3(CC2=C(C)C)C(C)CCC13 (centres undefined),NF-kB SEAP reporter activity,RAW-Dual [2]; [7],0.957 ± 0.03
same,NF-kB SEAP reporter activity,RAW-Dual [2]; [8],1.03 ± 0.025
CCc1cc2c(cc1N1CCC(N3CCOCC3)CC1)C(C)(C)c1[nH]c3cc(C#N)ccc3c1C2=O.Cl,NF-kB SEAP reporter activity,"RAW-Dual [2]; library stock concentration (final ~1000-fold dilution): 2 mM, cytotoxicity flag (confluency mask): not cytotoxic, agonist: MPLA (TLR4) […]",1.31
CCc1cc2c(cc1N1CCC(N3CCOCC3)CC1)C(C)(C)c1[nH]c3cc(C#N)ccc3c1C2=O.Cl (library stock concentration (final ~1000-fold dilution): 2 mM),NF-kB SEAP reporter activity,RAW-Dual [1]; agonist: LPS (TLR4) 0.1 ug/mL,1.71
same,NF-kB SEAP reporter activity,RAW-Dual [1]; [4],1.17
same,NF-kB SEAP reporter activity,RAW-Dual [1]; [5],1.15
same,NF-kB SEAP reporter activity,RAW-Dual [1]; [6],1.15
O=C(O)c1ccc(/C=C2/SC(=S)N(Cc3cccc(C(F)(F)F)c3)C2=O)cc1,NF-kB SEAP reporter activity,RAW-Dual [2]; [7],0.954
same,NF-kB SEAP reporter activity,RAW-Dual [2]; [8],0.727
O=C(O)c1ccc(/C=C2/SC(=S)N(Cc3cccc(C(F)(F)F)c3)C2=O)cc1 (library stock concentration (final ~1000-fold dilution): 10 mM),NF-kB SEAP reporter activity,RAW-Dual [1]; agonist: LPS (TLR4) 0.1 ug/mL,0.619
same,NF-kB SEAP reporter activity,RAW-Dual [1]; [4],0.737
same,NF-kB SEAP reporter activity,RAW-Dual [1]; [5],0.832
same,NF-kB SEAP reporter activity,RAW-Dual [1]; [6],0.5
COc1cc(OCc2cccc(-c3ccccc3)c2C)cc(OC)c1CN1CCCCC1C(=O)O (centres undefined),NF-kB SEAP reporter activity,RAW-Dual [2]; [9],1.22
same,NF-kB SEAP reporter activity,RAW-Dual [2]; [10],1.03
COc1cc(OCc2cccc(-c3ccccc3)c2C)cc(OC)c1CN1CCCCC1C(=O)O (centres undefined) (library stock concentration (final ~1000-fold dilution): 10 mM),NF-kB SEAP reporter activity,RAW-Dual [3]; agonist: LPS (TLR4) 0.1 ug/mL,1.21
same,NF-kB SEAP reporter activity,RAW-Dual [3]; [4],0.794
same,NF-kB SEAP reporter activity,RAW-Dual [3]; [5],1.03
same,NF-kB SEAP reporter activity,RAW-Dual [3]; [6],1.17
Cc1nccn1CC1CCc2c(c3ccccc3n2C)C1=O.Cl (centres undefined),NF-kB SEAP reporter activity,RAW-Dual [2]; [7],0.917
same,NF-kB SEAP reporter activity,RAW-Dual [2]; [8],0.785
Cc1nccn1CC1CCc2c(c3ccccc3n2C)C1=O.Cl (centres undefined) (library stock concentration (final ~1000-fold dilution): 10 mM),NF-kB SEAP reporter activity,RAW-Dual [1]; agonist: LPS (TLR4) 0.1 ug/mL,0.91
same,NF-kB SEAP reporter activity,RAW-Dual [1]; [4],0.853
same,NF-kB SEAP reporter activity,RAW-Dual [1]; [5],0.901
same,NF-kB SEAP reporter activity,RAW-Dual [1]; [6],1.11
C#Cc1cccc(Nc2ncnc3cc(OC)c(NC(=O)N4CC5CCN(C)C5C4)cc23)c1 (centres undefined) (library stock concentration (final ~1000-fold dilution): 10 mM),NF-kB SEAP reporter activity,RAW-Dual [1]; agonist: LPS (TLR4) 0.1 ug/mL,3.99
same,NF-kB SEAP reporter activity,RAW-Dual [1]; [4],0.205
same,NF-kB SEAP reporter activity,RAW-Dual [1]; [5],0.732
same,NF-kB SEAP reporter activity,RAW-Dual [1]; [6],0.783
COc1cc2ncnc(Nc3cc(Br)c(O)c(Br)c3)c2cc1OC,NF-kB SEAP reporter activity,RAW-Dual [2]; [7],0.787
same,NF-kB SEAP reporter activity,RAW-Dual [2]; [8],1.53
C#Cc1cccc(Nc2ncnc3cc(OCCOC)c(OCCO)cc23)c1.Cl,NF-kB SEAP reporter activity,RAW-Dual [2]; [7],1.81
same,NF-kB SEAP reporter activity,RAW-Dual [2]; [8],2.51
COc1cc2ncnc(Nc3ccc(O)c(Br)c3)c2cc1OC (library stock concentration (final ~1000-fold dilution): 10 mM),NF-kB SEAP reporter activity,RAW-Dual [1]; agonist: LPS (TLR4) 0.1 ug/mL,2.33
same,NF-kB SEAP reporter activity,RAW-Dual [1]; [4],1.17
same,NF-kB SEAP reporter activity,RAW-Dual [1]; [5],0.685
same,NF-kB SEAP reporter activity,RAW-Dual [1]; [6],1.19
C#Cc1cccc(Nc2ncnc3cc(OC)c(OCCCCCCC(=O)NO)cc23)c1,NF-kB SEAP reporter activity,RAW-Dual [2]; [9],1.4
same,NF-kB SEAP reporter activity,RAW-Dual [2]; [10],1.87
C#Cc1cccc(Nc2ncnc3cc(OCCOC)c(OCCOC)cc23)c1 (library stock concentration (final ~1000-fold dilution): 10 mM),NF-kB SEAP reporter activity,RAW-Dual [1]; agonist: LPS (TLR4) 0.1 ug/mL,4.68
same,NF-kB SEAP reporter activity,RAW-Dual [1]; [4],1.33
same,NF-kB SEAP reporter activity,RAW-Dual [1]; [5],0.887
same,NF-kB SEAP reporter activity,RAW-Dual [1]; [6],0.935
C#Cc1cccc(Nc2ncnc3cc(OCCOC)c(OCCOC)cc23)c1,NF-kB SEAP reporter activity,RAW-Dual [2]; [7],1.02
same,NF-kB SEAP reporter activity,RAW-Dual [2]; [8],1.88
COc1cc2ncnc(Nc3ccc(O)cc3)c2cc1OC (library stock concentration (final ~1000-fold dilution): 10 mM),NF-kB SEAP reporter activity,RAW-Dual [1]; agonist: LPS (TLR4) 0.1 ug/mL,0.948
same,NF-kB SEAP reporter activity,RAW-Dual [1]; [4],0.826
same,NF-kB SEAP reporter activity,RAW-Dual [1]; [5],0.971
same,NF-kB SEAP reporter activity,RAW-Dual [1]; [6],0.867
C#Cc1cccc(Nc2ncnc3cc(OCCOC)c(OCCOC)cc23)c1.Cl (library stock concentration (final ~1000-fold dilution): 2 mM),NF-kB SEAP reporter activity,RAW-Dual [1]; agonist: LPS (TLR4) 0.1 ug/mL,2.26
same,NF-kB SEAP reporter activity,RAW-Dual [1]; [4],0.972
same,NF-kB SEAP reporter activity,RAW-Dual [1]; [5],0.853
same,NF-kB SEAP reporter activity,RAW-Dual [1]; [6],1.1
COc1cc2ncnc(Nc3ccc(O)c(Br)c3)c2cc1OC,NF-kB SEAP reporter activity,RAW-Dual [2]; [7],1.45
same,NF-kB SEAP reporter activity,RAW-Dual [2]; [8],1.78
COc1cc2ncnc(Nc3ccc(F)c(Cl)c3)c2cc1NC(=O)/C=C/CN1CCCCC1,NF-kB SEAP reporter activity,RAW-Dual [2]; [9],2.28
same,NF-kB SEAP reporter activity,RAW-Dual [2]; [10],1.52
C#Cc1cccc(Nc2ncnc3cc4c(cc23)OCCOCCOCCO4)c1,NF-kB SEAP reporter activity,RAW-Dual [2]; [7],1.06
same,NF-kB SEAP reporter activity,RAW-Dual [2]; [8],1.53
C#Cc1cccc(Nc2ncnc3cc(OC)c(OCCCCCCC(=O)NO)cc23)c1 (library stock concentration (final ~1000-fold dilution): 10 mM),NF-kB SEAP reporter activity,RAW-Dual [3]; agonist: LPS (TLR4) 0.1 ug/mL,7.09
same,NF-kB SEAP reporter activity,RAW-Dual [3]; [4],1.67
same,NF-kB SEAP reporter activity,RAW-Dual [3]; [5],0.682
same,NF-kB SEAP reporter activity,RAW-Dual [3]; [6],1.41
COc1cc2ncnc(Nc3cccc(Cl)c3F)c2cc1OC(=O)N1CCN(C)CC1C (centres undefined),NF-kB SEAP reporter activity,RAW-Dual [2]; [7],0.868
same,NF-kB SEAP reporter activity,RAW-Dual [2]; [8],1.05
C#Cc1cccc(Nc2ncnc3cc4c(cc23)OCCOCCOCCO4)c1 (library stock concentration (final ~1000-fold dilution): 10 mM),NF-kB SEAP reporter activity,RAW-Dual [1]; agonist: LPS (TLR4) 0.1 ug/mL,1.8
same,NF-kB SEAP reporter activity,RAW-Dual [1]; [4],0.972
same,NF-kB SEAP reporter activity,RAW-Dual [1]; [5],1.16
same,NF-kB SEAP reporter activity,RAW-Dual [1]; [6],1.44
C#Cc1cccc(Nc2ncnc3cc(OC)c(NC(=O)N4CC5CCN(C)C5C4)cc23)c1 (centres undefined),NF-kB SEAP reporter activity,RAW-Dual [2]; [7],1.09
same,NF-kB SEAP reporter activity,RAW-Dual [2]; [8],1.4
COc1cc2ncnc(Nc3cc(Br)c(O)c(Br)c3)c2cc1OC (library stock concentration (final ~1000-fold dilution): 10 mM),NF-kB SEAP reporter activity,RAW-Dual [1]; agonist: LPS (TLR4) 0.1 ug/mL,2.14
same,NF-kB SEAP reporter activity,RAW-Dual [1]; [4],0.951
same,NF-kB SEAP reporter activity,RAW-Dual [1]; [5],0.984
same,NF-kB SEAP reporter activity,RAW-Dual [1]; [6],0.757
COc1cc2ncnc(Nc3ccc(O)cc3)c2cc1OC,NF-kB SEAP reporter activity,RAW-Dual [2]; [7],1.05
same,NF-kB SEAP reporter activity,RAW-Dual [2]; [8],1.16
COc1cc2ncnc(Nc3cccc(Cl)c3)c2cc1OC (library stock concentration (final ~1000-fold dilution): 10 mM),NF-kB SEAP reporter activity,RAW-Dual [3]; agonist: LPS (TLR4) 0.1 ug/mL,1.59
same,NF-kB SEAP reporter activity,RAW-Dual [3]; [4],0.692
same,NF-kB SEAP reporter activity,RAW-Dual [3]; [5],0.764
same,NF-kB SEAP reporter activity,RAW-Dual [3]; [6],1.02
COc1cc2ncnc(Nc3ccc(F)c(Cl)c3)c2cc1NC(=O)/C=C/CN1CCCCC1 (library stock concentration (final ~1000-fold dilution): 10 mM),NF-kB SEAP reporter activity,RAW-Dual [3]; agonist: LPS (TLR4) 0.1 ug/mL,0.266
same,NF-kB SEAP reporter activity,RAW-Dual [3]; [4],0.26
same,NF-kB SEAP reporter activity,RAW-Dual [3]; [5],0.179
same,NF-kB SEAP reporter activity,RAW-Dual [3]; [6],0.384

# Reference: the supplement of paper PMC10037445
